RE007 growth inh = less growth of the S. pombe RE007 Vpr strain; S. pombe RE007 Vpr strain, BacTiter-Glo ATP luminescence, 24 h; Potency, µM (series often up to 92.2 µM), for the others: at the highest dose activity change, negative = less growth, usual class: inhibitors; actives 0.21% (n = 360,000); active means well fitted falling curve with a large enough effect; inconclusive means small, poorly fitted or top-dose-only effect; inactive means no such curve, though single readings can be large or run the other way; further: potency means the concentration at half of the fitted maximal effect; on the % scale 0 is the no-effect control and ±100 the full control effect; nearly all actives have a fitted effect of over 50% in size
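Fission yeast strain RE007, carrying one chromosomally integrated HIV-1 vpr copy, was seeded at OD 0.01 in PMG+AL medium with 23 nL pinned compound. After 24 h at 30 °C and 99% humidity, viability was read by BacTiter-Glo luminescence.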
Shiga inhibitor = inhibitors of Shiga toxin in Vero cells. Vero cells, Shiga toxin protein synthesis inhibition reporter. inhibition, % at 38.7 µM. actives 9.2% (n = 290,000); in the data active means inhibition mostly above about 28%, no sharp cut-off; inactive means mostly below about 43%; further: 0% is about no effect
LmPK inh = LmPK (Leishmania mexicana) enzyme inhibition. actives 0.37% (n = 290,000). Q27686. Potency, µM (highest dose often 57.5 µM), for the others: at the highest dose activity change, negative = inhibition, actives largely listed as inhibitors. purified LmPK, Kinase-Glo ATP luminescence, 1 h; further: potency means the concentration at half of the fitted maximal effect; on the % scale 0 is the no-effect control and ±100 the full control effect
Target sequence (Q27686 whole entry, looked up): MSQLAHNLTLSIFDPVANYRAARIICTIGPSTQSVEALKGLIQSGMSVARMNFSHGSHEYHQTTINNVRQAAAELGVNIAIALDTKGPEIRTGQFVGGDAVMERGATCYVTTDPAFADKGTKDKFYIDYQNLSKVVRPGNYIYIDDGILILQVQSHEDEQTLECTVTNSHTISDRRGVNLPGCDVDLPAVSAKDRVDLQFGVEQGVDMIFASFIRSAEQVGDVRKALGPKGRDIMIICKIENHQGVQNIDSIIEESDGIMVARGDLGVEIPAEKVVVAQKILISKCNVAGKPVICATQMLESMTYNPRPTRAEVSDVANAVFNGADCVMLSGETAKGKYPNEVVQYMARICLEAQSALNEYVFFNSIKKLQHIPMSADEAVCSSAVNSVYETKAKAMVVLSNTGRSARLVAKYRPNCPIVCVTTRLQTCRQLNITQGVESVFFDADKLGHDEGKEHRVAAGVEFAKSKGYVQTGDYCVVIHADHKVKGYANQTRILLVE
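In 50 mM imidazole pH 7.2 with 7 mM MgCl2, LmPK (0.1 nM) turned over PEP (0.5 mM) and ADP (0.1 mM) for 1 h at room temperature. Luciferase read-out of ATP.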
Tb PYK inh = inhibitors of Trypanosoma brucei pyruvate kinase. Potency, µM (top dose mostly 76.8 µM), for the others: top-dose activity, negative = inhibition, most hits filed as inhibitors. actives 0.12% (n = 410,000). Q57TT1. TbPYK enzyme, Kinase-Glo Plus ATP luminescence, 45 min; further: potency means the concentration at half of the fitted maximal effect; on the % scale 0 is the no-effect control and ±100 the full control effect; nearly all actives have a fitted effect of over 50% in size
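Luminescent Kinase-Glo Plus end-point after 45 min room-temperature reaction of T. brucei pyruvate kinase started with 130 uM ADP (final). Buffer TEA 50 mM pH 7.2 with KCl, MgCl2, BSA, Tween-20; titration-based qHTS with fitted concentration-effect curves.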
CHX counter = counter-screen hit for Shiga toxin inhibitors, cycloheximide. max response, %. actives 12% (n = 300,000). cell reporter, cycloheximide protein synthesis inhibition counterscreen; in the data active means max response mostly above about 13%, no sharp cut-off; inactive means mostly below about 14%; further: read at 38.3 µM for the half of the compounds with a filed dose; 0% is about no effect
FBPA Giardia inh = blocks Giardia fructose-bisphosphate aldolase activity; purified Giardia FBPA; Potency, µM (highest dose often 59.6 µM), for inactives: top-dose activity, negative = inhibition, actives largely listed as inhibitors; actives 0.71% (n = 290,000); further: potency means the concentration at half of the fitted maximal effect; on the % scale 0 is the no-effect control and ±100 the full control effect; nearly all actives have a fitted effect of over 55% in size
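40 nM FBPA preincubated 10 min at RT with compound (up to 57.5 uM final), then substrate plus GAPDH/TPI/NAD/arsenate coupling and diaphorase/resazurin added. Fluorescence read after 20 min at RT, 525/598 nm.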
* marks the source's active call; other numbers are inactive results; ? = inconclusive; . = no result given; + = active, no number; [ ] = dose if it differs, or a comment. This is one part of a sample in which hits are shown more often than they occur. Unless noted, the call rests on the fitted dose curve; in most records, active means well fitted curve in the direction sought with a large enough effect; inconclusive means small, poorly fitted or top-dose-only effect, or another doubt; inactive means no such curve, though single readings can be large; an effect the other way counts as inactive or inconclusive.

SMILES | RE007 growth inh | Shiga inhibitor | LmPK inh | Tb PYK inh | CHX counter | FBPA Giardia inh
NC(CO)(CO)CO | . | 12 | . | -9% | -7 | 4%
COc1ccccc1/C=C/c1ccc2cccc(O)c2n1 | -3% | 82* | -8% | 12% | 40* | -16%
Cc1nn(Cc2ccccc2)c(C)c1/C=N/NC(=O)c1ccccc1O | 0% | 99* | 3% | 0% | 42* | 4%
CCC(=O)Nc1ccc2c(c1)ncn2CCc1ccccc1 | 4% | 27 | 2% | 1% | 7 | 2%
O=C1N=c2ccccc2=C1c1sc(Nc2cccc(O)c2)nc1O | -7% | 48* | -13% | 11% | 44* | -2%
Cc1ccccc1Cn1ccc(NC(=O)c2onc(C)c2Cl)n1 | -1% | 76* | 11% | -7% | 29* | -3%
CO[C@H]1COC(=O)C/C=C\[C@H](C)[C@@H](OC)COC(=O)[C@H](Cc2ccccc2)NC(=O)C/C=C\[C@@H]1C | . | . | . | . | . | 5%[12.9 µM]
O=C(CNCc1ccccc1)NC1C2CC3CC(C2)CC1C3 (configuration not stated) | -5% | . | 31% | -21% | 14* | -15%
CCOc1ccc(NC(=O)N2CCOc3ccccc32)cc1 | . | . | . | -2% | . | .
COc1ccc(-c2nc3sc(CCNC(=O)c4ccco4)c(C)n3n2)cc1 | . | . | . | -4% | . | .
COCc1c(C(=O)NC2CCCCC2)sc2cccc(F)c12 | -13% | . | . | 2% | . | .
O=C1CCCC=C1[C@@H](O)CCOC(c1ccccc1)(c1ccccc1)c1ccccc1 | . | . | . | . | . | 2%
Cc1ccc2occ(CN3CCN(Cc4ccccc4)CC3)c(=O)c2c1 | . | 61* | -1% | . | 42* | -11%
N#CCCn1ccc(NC(=O)c2ccc(Cl)cc2)n1 | 4% | 23 | 3% | 2% | 14 | -2%
COc1ccc(/C=C2\SC(=S)N(CC3CCCO3)C2=O)cc1 (configuration not stated) | -15% | 13 | 2% | -16% | 20* | -5%
O=C(OCC(=O)N1CCc2ccccc21)c1ccccn1 | -11% | 52 | -7% | -4% | 32* | 2%
CC(=O)Nc1ccc(/C=C/c2nc3ccccc3o2)cc1 | 1% | 101* | 1% | -5% | 54* | 14%
CCc1ccc(NC(=O)C2C3/C=C\CCCCC32)cc1 (configuration not stated) | 3% | + | -2% | 0% | 37* | 7%
CCCSCCCNC(=O)c1ccc2nc(Cc3ccccc3)oc2c1 | . | . | . | -5% | . | .
N=C1SCC(=O)N1/N=C/c1ccccc1 | -10% | 53* | -8% | 5% | 24* | 5%
COc1ccccc1C(=O)N/N=C/c1c[nH]c2ccccc12 | 2% | 42* | 5% | 2% | 32* | -5%
O=C(Nc1cccc(F)c1)c1ccc(CSc2ccccc2)o1 | -14% | 95* | 2% | 3% | 55* | -7%
CC(=O)Nc1ccc(S(=O)(=O)N2CCc3nc(COc4ccccc4)c4c(c3C2)CO[C@@H](C)C4)cc1 | . | . | -5%[11.5 µM] | . | . | 10%[12.9 µM]
O=C(CCC(=O)Nc1ccc(F)cc1)N/N=C/c1ccccc1O | -1% | 73* | 8% | 0% | 24* | 10%
O=c1cc(CCl)[nH]c2nc3ccccc3n12 | -2% | 14 | -11% | 2% | -3 | -6%
SMILES | RE007 growth inh | Shiga inhibitor | LmPK inh | Tb PYK inh | CHX counter | FBPA Giardia inh
CC1Cc2ccccc2N1C(=S)NC(=O)c1ccco1 (configuration not stated) | 3% | 23 | -5% | -9% | 6 | ?
Cc1nnc(SCC(=O)c2cc(C)n(C3CC3)c2C)s1 | 4% | 69* | -3% | -4% | 81* | ?
O=C(OCC(COC(=O)c1cccnc1)(COC(=O)c1cccnc1)COC(=O)c1cccnc1)c1cccnc1 | . | . | . | 2% | . | .
Cc1c(C(=O)N2CCN(c3ccccc3)CC2)oc2c(F)cccc12 | -27% | 45 | 0% | -6% | 32* | .
CS(=O)(=O)N1CCc2cc(-c3csc(NC(=O)Cc4ccccc4)n3)ccc21 | -4% | 28 | 4% | -2% | 7 | 0%
CC1(C)CC(=O)C2=C(C1)Nc1ccccc1N=C2 | . | 85* | -22% | . | 50* | ?
COc1ccc(CSc2nnc(-c3ccncc3)n2C)cc1F | -12% | 70* | 1% | 1% | 17 | 6%
Cc1ccc(Nc2nc3nonc3[nH]c2=O)cc1C | -10% | 108* | 4% | 0% | 36* | -5%
COC(=O)c1cc2c(s1)-c1ccc(OC)cc1CC2 | 4% | 115* | -19% | 1% | 55* | -7%
CC1(C)CC(=O)c2cc(C(=O)Nc3ccc(Cl)cc3)c(=O)[nH]c2C1 | . | . | . | -3% | . | .
CC(C)(C)NC(=O)C(=O)NNC(=O)c1cccc(Br)c1 | 6% | 47* | 8% | -3% | 17* | -21%
FC(F)(F)c1ccc2c(c1)N1CCCC1CN2 (configuration not stated) | -12% | 5 | -1% | ? | -2 | -21%
CCCCOC(=O)c1ccc(NC(=O)C2(c3cccs3)CCOCC2)cc1 | . | . | . | 0% | . | .
Cc1ccc(N2CCN(S(=O)(=O)c3nnc(NC(=O)c4cccc(F)c4)s3)CC2)cc1 | . | . | . | -2% | . | .
COC(=O)c1ccc(NC(=O)CSc2ccccn2)cc1 | -15% | 36* | 4% | -7% | 58* | 1%
CCCCc1nc2ccn(CC(=O)N(C)C)c(=O)c2n1Cc1ccc(-c2ccccc2-c2nn[nH]n2)cc1 | . | 10 | . | . | 2 | ?
Cc1ccc(-n2nc(C)c3nc(CCC(=O)Nc4cccc(F)c4)c(=O)n(C)c32)cc1 | . | . | . | -3% | . | .
CCc1ccc(CNC(=O)c2ccc3c(c2)nc2n3CCCCC2)cc1 | . | . | . | -1% | . | .
Cc1cc(C(=O)Cn2nc(C(=O)O)c3ccccc3c2=O)c(C)n1CCc1ccc(F)cc1 | -10% | 19 | 4% | 1% | 20* | -1%
O=C(CSc1n[nH]c(-c2ccc(F)cc2)n1)NCc1ccccc1Cl | . | . | . | -7% | . | .
O=C(Nc1ccc2c(c1)ncn2-c1ccccc1)c1ccco1 | 7% | 45* | -9% | ? | 38* | -5%
O=C(COc1ccc(F)cc1)Nc1ccc(OCc2cc(=O)n3ccsc3n2)cc1 | . | . | . | -13% | . | .
CCN1CCN(CCNC(=O)c2ccc(/C=C3\Sc4ccccc4N(Cc4ccccc4F)C3=O)cc2)CC1 | 13% | -20 | -3% | 5% | -7 | 10%
